An excerpt weighted towards active compounds, which were near 12% of everything screened.
HP1b chromo inh – HTS for Inhibitors of HP1-beta Chromodomain Interactions with Methylated Histone Tails. AlphaScreen HP1-beta / biotin-H3K9me3 peptide binding. Potency, µM (series often up to 114 µM), usual class: inhibitors. actives 0.56% (n = 390,000); also: nearly all actives have a fitted effect of over 70% in size
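HP1-beta protein (50 nM final) preincubated 30 min at room temperature with biotinylated H3(1-18)K9me3 peptide (50 nM) in PBS pH 7.4, 0.01% Tween-20, then compound added for 30 min. AlphaScreen streptavidin donor/nickel chelate acceptor beads (10 ug/mL final), 30 min dark, luminescence read.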
JMJD2A Tudor inh – qHTS Assay for Inhibitors of JMJD2A-Tudor Domain | actives 4.4% (n = 390,000) | AlphaScreen JMJD2A-Tudor / H3K4me3 peptide binding | Lysine-specific demethylase 4A (Homo sapiens), O75164 | Potency, µM (top dose mostly 114 µM), hits mostly inhibitors; also: nearly all actives have a fitted effect of over 50% in size
Target sequence (O75164 whole entry, looked up, the tested form may be a part): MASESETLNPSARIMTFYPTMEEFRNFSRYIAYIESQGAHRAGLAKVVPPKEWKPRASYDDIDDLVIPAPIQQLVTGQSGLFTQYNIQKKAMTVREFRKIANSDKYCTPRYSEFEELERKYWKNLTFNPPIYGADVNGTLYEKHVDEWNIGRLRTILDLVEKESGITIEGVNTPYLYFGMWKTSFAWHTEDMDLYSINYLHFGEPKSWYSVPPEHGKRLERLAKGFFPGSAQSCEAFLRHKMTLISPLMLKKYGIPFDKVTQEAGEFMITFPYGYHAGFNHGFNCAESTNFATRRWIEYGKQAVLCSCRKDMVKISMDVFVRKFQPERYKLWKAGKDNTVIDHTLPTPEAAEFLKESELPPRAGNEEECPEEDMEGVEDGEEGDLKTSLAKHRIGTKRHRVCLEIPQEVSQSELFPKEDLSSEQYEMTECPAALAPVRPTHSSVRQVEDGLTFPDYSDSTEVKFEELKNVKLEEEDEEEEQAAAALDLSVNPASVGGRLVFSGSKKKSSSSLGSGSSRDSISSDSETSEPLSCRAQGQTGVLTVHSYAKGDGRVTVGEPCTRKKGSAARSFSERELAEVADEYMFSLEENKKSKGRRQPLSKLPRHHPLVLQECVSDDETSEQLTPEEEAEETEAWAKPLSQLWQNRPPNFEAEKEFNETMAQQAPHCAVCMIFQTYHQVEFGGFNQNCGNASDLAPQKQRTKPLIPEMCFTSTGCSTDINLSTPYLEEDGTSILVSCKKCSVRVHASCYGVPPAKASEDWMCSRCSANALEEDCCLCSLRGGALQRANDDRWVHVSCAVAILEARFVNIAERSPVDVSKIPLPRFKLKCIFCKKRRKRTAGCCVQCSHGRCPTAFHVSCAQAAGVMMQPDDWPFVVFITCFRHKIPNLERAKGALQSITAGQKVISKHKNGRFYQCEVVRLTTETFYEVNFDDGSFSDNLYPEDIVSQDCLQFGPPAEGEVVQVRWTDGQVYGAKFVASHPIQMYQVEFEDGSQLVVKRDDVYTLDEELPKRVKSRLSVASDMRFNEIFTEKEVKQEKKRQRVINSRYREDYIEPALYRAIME
BAZ2B inh – qHTS Assay for Inhibitors of BAZ2B; AID 504333, 2011; actives 4.4% (n = 360,000); Bromodomain adjacent to zinc finger domain protein 2B (Homo sapiens), Q9UIF8; AlphaScreen BAZ2B-H3K14Ac peptide displacement; Potency, µM (series often up to 114 µM), hits mostly inhibitors; also: nearly all actives have a fitted effect of over 60% in size
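BAZ2B (50 nM) with biotin-H3(5-23)K14Ac peptide (50 nM) in PBS pH 7.4, 0.01% Tween-20, preformed 30 min, then compound 30 min at room temperature; top concentration 110uM. AlphaScreen streptavidin donor/nickel chelate acceptor beads (10 ug/mL final), 20 min dark, signal read.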
G9a inh – qHTS Assay for Inhibitors of Histone Lysine Methyltransferase G9a. Potency, µM (series often up to 102 µM), usual class: inhibitors. G9a H3K9 monomethylation, AlphaScreen, 2 h. Histone-lysine N-methyltransferase EHMT2 (Homo sapiens), Q96KQ7. AID 504332, 2011. actives 8.8% (n = 350,000); also: nearly all actives have a fitted effect of over 75% in size
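Step 1: enzyme (final 20 nM) with compound, 15 min RT. Step 2: substrate peptide 500 nM and SAM 20 uM, 2 h RT. Step 3: anti-H3K9me1 antibody and AlphaScreen beads, 10 min, then plate read.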
Sfp PPTase inh – qHTS Assay for Inhibitors of Bacillus subtilis Sfp phosphopantetheinyl transferase (PPTase); Biochemical Sfp PPTase activity, qHTS; Potency, µM, usual class: inhibitors; actives 3.5% (n = 310,000);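 also: the enzyme is Sfp with the accession as filed and its product quenches rhodamine fluorescence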
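Reaction rates are the 30-min fluorescence difference (ex 525, em 598 nm) in wells containing 15 nM Sfp, 5 uM rhodamine-CoA and 12.5 uM BHQ-2-YbbR at pH 7.6 with 10 mM MgCl2.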
A number is an active result; 0 = inactive; ? = inconclusive; - = not tested or not shown; [ ] = remark or other dose. Calls follow the shape of the dose curve; as a rule, active = well fitted curve in the direction sought with a large enough effect; inconclusive = small, poorly fitted or top-dose-only effect, or another doubt; inactive = no such curve, though single readings can be large; an effect the other way counts as inactive or inconclusive.

SMILES	HP1b chromo inh	JMJD2A Tudor inh	BAZ2B inh	G9a inh	Sfp PPTase inh
CC(Oc1cccc(Cl)c1)C(=O)Nc1cc(S(=O)(=O)N2CCCCC2)ccc1N1CCOCC1 (configuration not stated)	0	0	0	0	-
CCCn1c(-c2ccc(F)cc2)nc2c(NCCN(C)C)nc(C)nc21	-	-	-	-	0
COc1ccc2c(c1)C(c1ccccc1OC)CC(=O)O2 (configuration not stated)	-	-	-	35.5µM	0
CCN(CC)c1ccc(NC(=O)c2cc(CN3CCCC3)on2)c(C)c1	0	?	?	14µM	-
Cn1cc(CN2CCc3c([nH]c4ccccc34)C2C(C)(C)C)cn1 (configuration not stated)	0	0	0	-	0
Cc1cc(C(=O)NP(=O)(N2CCOCC2)N2CCOCC2)c(C)n1-c1ccc(Br)cc1	0	0	?	50µM	0
CCOc1ccc2oc(C(=O)Nc3ccc(N4CCOCC4)cc3)c(C)c2c1	0	0	0	13µM	0
COCC(=O)Nc1ccc(Nc2ccccc2)cc1	0	0	40µM	?	71µM
COc1ccc(C2N(c3cc(C)on3)C(=O)C3CCCN32)cc1OC (configuration not stated)	0	20µM	?	?	0
CC1CC(C)CN(C(=O)Cn2ncc3c([nH]c4ccccc43)c2=O)C1 (configuration not stated)	0	25µM	0	0	0
O=C(OCc1cccnc1)C1=Cc2ccccc2OC1	0	0	0	0[12.7 µM]	0
c1ccc(CC(Cc2ccccc2)c2ccccn2)cc1	0	0	-	-	-
CN(CC1CCCO1)S(=O)(=O)c1ccc(C(=O)Nc2nc(-c3ccccn3)cs2)cc1 (configuration not stated)	0	50µM	28µM	0	0
CCCCOc1ccc(C(=O)Nc2sc3c(c2C(=O)OCC)CCCCC3)cc1	0	0	0	0	-
COC(=O)NC(NC(=S)Nc1ccccc1OC)C(Cl)(Cl)Cl (configuration not stated)	0	0	0	15.8µM	0
Cc1cccc(N2CCN(c3ccc(C(=O)O)cc3NC(=O)c3cccc(Cl)c3)CC2C)c1 (configuration not stated)	0	56.2µM	?	0	-
O=C(OCc1nnc(-c2ccccc2)o1)c1ccc(S(=O)(=O)NCc2ccco2)cc1	?	79.4µM	79.4µM	0[12.7 µM]	0
Brc1ccc(OCCCN2CCOCC2)cc1	?	4.5µM	?	28µM	0
Cc1ccc(-n2nnc3c(=O)n(CC(=O)N4CCC(C)CC4)cnc32)cc1	0	0	0	0	0
COc1cccc(NC(=O)CCC(=O)Nc2ccc3nc(N4CCOCC4)cc(C)c3c2)c1	0	0	0	0	0
O=c1[nH]c2ccc(Br)cc2c(-c2ccccc2)c1N1CCOCC1	0	0	0	0	0
COc1ccc(C(=O)N/N=C/c2ccccn2)cc1OC	0	?	?	0	?
O=C(Cn1nc(Cc2cccnc2)c2ccccc2c1=O)Nc1cccc(C(F)(F)F)c1	0	0	0	?	-
CC(=O)NC(CC(=O)NCCN1C(=O)S/C(=C\c2ccccc2)C1=O)c1ccccc1 (configuration not stated)	0	0	0	56µM	0
CC(C)C(OC(=O)c1cccs1)C(=O)NCc1ccco1 (configuration not stated)	0	0	0	0[12.7 µM]	0
SMILES	HP1b chromo inh	JMJD2A Tudor inh	BAZ2B inh	G9a inh	Sfp PPTase inh
CCOC(=O)c1sc(N2C(=O)C(O)=C(C(=O)c3ccco3)C2c2ccco2)nc1C (configuration not stated)	?	16µM	?	8.9µM	0
COc1ccc([C@@H]2[C@H]3C(=O)N(c4cccc(C(F)(F)F)c4)C(=O)[C@H]3ON2C)cc1	0	0	0	45µM	0
COc1cc(OC)c2c(=O)c(O)c(-c3ccc(OC)c(OC)c3)oc2c1	-	-	-	-	0
CN1CCN(S(=O)(=O)c2ccc(NN)nc2)CC1	0	0	0	?	-
S=C(Nc1cccc(Cl)c1Cl)Nn1cnnc1	?	?	?	4µM	35µM
CSc1ccccc1NC(=O)COC(=O)CSc1ccc(C)cc1	0	0	0	0	-
O=C(Cc1ccc([N+](=O)[O-])cc1)NCc1ccncc1	0	0	0	0	0
Cc1ccc(S(=O)(=O)N2CCOCC2)cc1C(=O)OCC(=O)NCc1ccccc1	0	0	0	0	-
Cc1ccc(SCC(=O)Nc2ccc(S(=O)(=O)Nc3nccs3)cc2)cc1	0	0	?	13µM	0
COc1ccc(CCNC(=O)Cn2nc(C)c3c(C)n(-c4ccc(C)cc4)nc3c2=O)c(OC)c1	0	?	50µM	?	-
Cc1cccc(-c2noc(CNC(=O)c3ccoc3C)n2)c1	0	0	0	0	31.6µM
Clc1ccc(-c2nc3cnccn3c2Nc2ccc3c(c2)OCO3)cc1	?	50µM	45µM	16µM	0
O=C1c2oc3ccccc3c(=O)c2C(c2cccc(O)c2)N1CCCN1CCOCC1 (configuration not stated)	0	0	0	89µM	0
Cc1ccc(C(=O)c2coc3cc([N+](=O)[O-])c(O)c([N+](=O)[O-])c23)cc1	?	56µM	45µM	8.9µM	40µM
O=C(CCl)Nc1cccn2ncnc12	0	0	0	0[2.33 µM]	0
Cc1ccc(C2CC(=O)Oc3ccc(O)cc32)cc1 (configuration not stated)	-	-	-	11.2µM	?
CCn1c(CNC(=O)c2cccc(C)c2)nnc1SCC(=O)Nc1cccc(OC)c1	0	0	0	0[12.7 µM]	0
Cc1ccc(C(=O)N[C@H](C(=O)OCc2cc(=O)n3c(n2)sc2ccccc23)C(C)C)cc1	0	0	0	40µM	0
O=S(=O)(Nc1ccon1)c1ccc(Br)s1	0	0	0	0	0
Cc1ccc(CNC(=O)CS(=O)(=O)c2cn(CC(=O)N3CCOCC3)c3ccccc23)cc1	0	0	0	25µM	40µM
NC(=O)CN1C(=O)C2CCCCN2C(=O)c2ccccc21 (configuration not stated)	0	0	0	0	0
Fc1ccc(OCCn2cnc(Cl)c2Cl)cc1	0	0	0	0	0
COC(=O)c1ccc(C2C(C(=O)c3cc4ccccc4o3)=C(O)C(=O)N2CCN2CCOCC2)cc1 (configuration not stated)	0	0	0	?	0
NC(=S)Nc1cc(Cl)ccc1Cl	0	0	0	?	?
COc1ccc2nc(N3C(=O)C(O)=C(C(=O)c4ccco4)C3c3ccccc3OC)sc2c1 (configuration not stated)	0	0	?	35µM	0
CSC1=C(C#N)C(CC(C)C)C(C(C)=O)=C(C)N1 (configuration not stated)	0	0	0	50µM	0
O=C1NC(=O)/C(=C/c2ccc(N3CCOCC3)o2)N1	0	0	0	-	32µM
